Most compounds without a hit are left out; they make up all but 31% or so of the library.
CYP2C19 inh: blocks human cytochrome P450 2C19; inhibition, % at 5 µM; CYP2C19 Supersomes, luciferin-H EGE luminescence, 30 min; 96,000 tested, 21% active; P33261;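 active = CYP2C19 inhibition above a set limit at 5 µM in the primary screen, cut at about 50% in these data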;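 also: plate controls were negative control wells for no effect and 2.5 mM tranylcypromine positive control for full effect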
Target sequence (P33261 whole entry, looked up): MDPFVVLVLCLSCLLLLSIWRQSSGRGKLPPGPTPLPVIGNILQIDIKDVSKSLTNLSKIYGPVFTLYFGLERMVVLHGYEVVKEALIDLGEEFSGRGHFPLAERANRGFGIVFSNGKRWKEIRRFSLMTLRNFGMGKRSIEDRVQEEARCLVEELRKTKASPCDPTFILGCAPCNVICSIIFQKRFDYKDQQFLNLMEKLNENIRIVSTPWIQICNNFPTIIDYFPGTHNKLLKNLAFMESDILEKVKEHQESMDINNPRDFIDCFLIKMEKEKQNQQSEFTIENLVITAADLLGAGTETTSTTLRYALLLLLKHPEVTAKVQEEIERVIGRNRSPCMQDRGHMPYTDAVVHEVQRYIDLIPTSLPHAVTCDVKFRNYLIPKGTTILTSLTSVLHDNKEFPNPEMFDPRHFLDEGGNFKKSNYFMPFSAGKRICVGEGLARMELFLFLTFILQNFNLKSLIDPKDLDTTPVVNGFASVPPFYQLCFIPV
CYP2C19 act: activators of human cytochrome P450 2C19. recombinant CYP2C19, luciferin-H EGE luminescence; active compounds read high; 0 = fully inhibited enzyme, 1 = untreated enzyme. 96,000 tested, under 10 active. P33261. activation factor at 5 µM;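 active = activation factor of at least 2 at 5 µM in the primary screen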;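 also: 0 = wells with 2.5 mM tranylcypromine and 1 = vehicle-only wells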
CYP2C9 act: activators of human CYP2C9. AID 1024. recombinant CYP2C9, luciferin-H conversion, luminescence; active compounds read high; factor 1 = untreated enzyme, 0 = blocked. 96,000 tested, 1.4% active. activation factor at 5 µM;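 active = activation factor of 2 or more for CYP2C9 at a 5 µM dose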;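 also: 0 = sulfaphenazole-blocked wells and 1 = vehicle-only wells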
CYP2C9 inh: blocks human cytochrome P450 2C9; 96,000 tested, 20% active; inhibition, % at 5 µM; CYP2C9 Supersomes, luciferin-H conversion, luminescence; P11712;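 active = blocking of liver enzyme CYP2C9 beyond about 50% at 5 µM, limit read from the data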
* marks the source's active call; other numbers are inactive results.

SMILES	CYP2C19 inh	CYP2C19 act	CYP2C9 act	CYP2C9 inh
N#Cc1c(N)nc(SCc2ccccc2)c(C#N)c1-c1ccco1	4	1	0.9	11
CC(=O)c1ccc(N(C)C)c2c(N(C)C)cccc12	-4	1	1.1	-12
Cc1cc(C)c(S(=O)(=O)NCCn2c(C)cc3ccccc32)c(C)c1	73*	0.3	0.1	90*
CCCn1c(SCC(=O)NCc2ccco2)nnc1C(C)C	-16	1.2	1.2	-16
FC(F)Sc1nnc(-c2cccs2)n1-c1ccccc1	44	0.6	0.5	47
COc1ccccc1N1CCN(C(=O)C(NS(=O)(=O)c2cccs2)c2ccccc2)CC1 (stereo not drawn)	62*	0.4	0.6	44
O=C(NCCc1ccc(O)cc1)c1ccc(Cl)cc1	42	0.6	2.3*	-131
COc1ccc(S(=O)(=O)N2CCC(C(=O)N3CCc4ccccc4C3)CC2)cc1C	50	0.5	0.7	32
CCOC(=O)N1CCN(C(=S)Nc2cccc(C)c2)CC1	34	0.7	1.1	-6
CCOC(=O)Cc1nnc(NC(=O)c2cccc(OCC)c2)s1	7	0.9	1.2	-22
COc1ccc(OC)c(NS(=O)(=O)c2ccc(N3CCCC3=O)cc2)c1	95*	0.1	0.8	19
Cc1csc2nc(CNC(=O)c3cccc(C(F)(F)F)c3)cn12	14	0.9	2*	-102
Cc1ccc(S(=O)(=O)N2CCCC2C(=O)Nc2nc3c(s2)CCCC3)cc1 (stereo not drawn)	46	0.5	0.1	90*
O=C(O)CSc1nnc(-c2ccc3c(c2)OCO3)o1	-6	1.1	0.9	10
CC(=O)c1cccc(NC(=O)N2CCCC2C(=O)Nc2cccc(C)c2C)c1 (stereo not drawn)	90*	0.1	0.1	88*
CCCCN(CCCC)CCNC(=O)CNC(=O)c1cccs1	8	0.9	0.8	18
C=CCN1CC2CC3(COc4cc(C)cc(C)c4)C=CC2(O3)C1=O (stereo not drawn)	65*	0.4	0.5	45
COc1ccc(CCNC(=O)CCC2COc3ccccc3O2)cc1OC (stereo not drawn)	36	0.6	0.3	68*
COc1ccc2c(CCNC(=O)c3ccco3)c[nH]c2c1	79*	0.2	0.6	39
COC(=O)Nc1ccc(S(=O)(=O)Nc2ccc(C)cc2)cc1	7	0.9	0.8	17
COc1ccc(CCNC(=O)c2cc3sc(Cl)cc3n2C)cc1OC	69*	0.3	0.3	74*
Cc1ccc(S(=O)(=O)N2CCN(C(=O)CCC(=O)OCC(=O)Nc3cccc(C#N)c3)CC2)cc1	78*	0.2	0.3	75*
CC(C)(C)OC(=O)N[C@@H](Cc1ccccc1)C(=O)N1CCC(C(=O)O)CC1	17	0.8	1.1	-7
CCCCn1c(SCC(=O)Nc2cccc(OC)c2)nc2ccc(N3CCOCC3)cc2c1=O	83*	0.2	0	96*
Cc1ccc(S(=O)(=O)n2nc(C)cc2C)cc1	10	0.9	1.3	-26
SMILES	CYP2C19 inh	CYP2C19 act	CYP2C9 act	CYP2C9 inh
CCOC(=O)N1CCN(C(=O)C2CCN(S(=O)(=O)c3c(C)cc(C)cc3C)CC2)CC1	22	0.8	3.4*	-241
COc1cc(C)nc2nc(SCc3ccccc3)nn12	23	0.8	1.3	-32
O=C(COc1ccccc1)N1CCN(C(=O)c2cccc(F)c2)CC1	8	0.9	1	4
N#Cc1c(N)c(C(=O)c2ccccc2)n2c1CCCC2	66*	0.3	1.1	-6
Cc1ccc(N(C)C(=O)N2CCN(c3ccccn3)CC2)cc1	21	0.8	0.5	53*
Cn1c(C(=O)O)c(CC(=O)NCc2cccnc2)c2ccccc21	14	0.9	0.4	63*
CCCn1c(/C=C/c2ccccc2)nc2ccccc21	51*	0.5	1.4	-41
CCc1ccc(NS(=O)(=O)c2ccc3[nH]cc(C(=O)N(C)Cc4ccco4)c(=O)c3c2)cc1	27	0.7	0.5	46
CCCC(=O)Nc1ccccc1NC(=O)CN(C)S(=O)(=O)c1ccc(C)cc1	10	0.9	0.5	49
CCSc1nnc(CCNC(=O)OC(C)(C)C)o1	-11	1.1	0.9	12
N#CCSC1=Nc2ccccc2C2=NC(CCC(=O)N3CCN(c4ccccc4)CC3)C(=O)N12 (stereo not drawn)	16	0.8	0.3	73*
Cc1nc(C(=O)N(C)C)nn1-c1cc(Cl)ccc1Cl	-14	1.1	1.1	-7
Cc1onc(-c2ccccc2Cl)c1C(=O)Nc1ccc2c(c1)OCO2	71*	0.3	0.5	53*
O=C(NCc1ccco1)c1ccc(Br)s1	70*	0.3	0.6	37
O=S(=O)(NC1CCCCC1)c1ccc(Br)cc1	80*	0.2	0.7	26
COc1cc(C2C3C(=O)N(Cc4ccccc4)C(=O)C3ON2c2ccccc2)cc(OC)c1OC (stereo not drawn)	57*	0.4	0.7	26
Cc1ccc(NCc2nnc3n2CCCCC3)cc1	75*	0.2	1	-1
O=C(Nc1ccccc1Cl)C1CCN(Cc2cnn(-c3ccccc3)c2-n2cccc2)CC1	18	0.8	0.8	23
CCOC(CNC(=O)c1cccn2c(=O)c3cc(Cl)ccc3nc12)OCC	22	0.8	0.3	66*
CCOC(=O)/C(C(N)=NCCO)=C(/O)c1ccccc1	7	0.9	1.1	-6
COc1ccc(C(C[N+](=O)[O-])c2c(-c3ccccc3)cc3ccccn23)c(OC)c1 (stereo not drawn)	37	0.6	0.3	70*
COc1ccc2cc3cc(C(=O)NCC4COc5ccccc5O4)oc3nc2c1 (stereo not drawn)	-15	1.2	0.9	12
Cc1ccc(C(=O)NCc2ccco2)cc1Br	70*	0.3	1.3	-32
CC(=O)NN1C(=O)/C(=C/c2ccc(Br)o2)SC1=S	48	0.5	1.1	-7
O=C(O)c1ccc(-n2nnnc2SCc2ccccc2)cc1	-24	1.2	0.7	35
SMILES	CYP2C19 inh	CYP2C19 act	CYP2C9 act	CYP2C9 inh
COCCn1c(SCc2nc3ccccc3s2)nc2ccccc21	100*	0	0.1	86*
Cc1cc(C(C)(C)C)oc1C(=O)N(CC(=O)NC1CCCC1)c1c(C)cccc1C	42	0.6	0.7	33
Cc1nn(C)cc1CNC(=O)C1C2CCC(O2)C1C(=O)O (stereo not drawn)	-12	1.1	1.2	-15
CCOC(=O)N1CCN(C(=O)c2ccc3c(SCC(=O)O)c4c(nc3c2)CCC4)CC1	2	1	0.7	28
CS(=O)(=O)Nc1ccc(C(=O)N2CCN(c3ccccc3F)CC2)cc1	-16	1.2	0.6	39
CCCCCCn1c(SCC(=O)Nc2cc(C)on2)nc2ccccc2c1=O	47	0.5	0.3	71*
CN1C(=O)/C(=C2\SC(=S)N(CC3CCCO3)C2=O)c2ccccc21 (stereo not drawn)	15	0.8	0.6	40
CC1CCN(c2oc(-c3ccccc3Cl)nc2C#N)CC1	86*	0.1	0.1	87*

Screens as filed in PubChem.
